Measured values as given in the supplement of paper PMC6555819.

How the values were obtained:
Assay in all cases: PBM binding z-score (relative to random genomic background probes); higher = stronger binding; sequences stand for … in GC…GCGATTGACAGCGTAGAATGAAGG
[1] = tested on: FXR:RXRa (NR concentration 270 nM, RXRa partner concentration 90 nM)
Outline: (§1)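 Each nuclear receptor dimer, without ligand, was incubated for 1 h on custom Agilent 4×180K protein-binding microarrays. Binding was detected with antibodies against each partner (one per run), and scanned fluorescence was regression-normalized. The binding z-scores are referenced to random human genomic background probes.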

[2] = tested on: LXRa:RXRa (NR concentration 270 nM, RXRa partner concentration 90 nM)
Outline: as §1

[3] = tested on: LXRa homodimer (NR concentration 270 nM)
Outline: as §1

[4] = tested on: LXRb:RXRa (NR concentration 270 nM, RXRa partner concentration 90 nM)
Outline: as §1

[5] = tested on: LXRb homodimer (NR concentration 270 nM)
Outline: as §1

[6] = tested on: PPARa:RXRa (NR concentration 270 nM, RXRa partner concentration 90 nM)
Outline: as §1

[7] = tested on: PPARg:RXRa (NR concentration 180 nM, RXRa partner concentration 90 nM)
Outline: as §1

[8] = tested on: PPARg:RXRa 270nM:90nM, anti-RXR (NR concentration 270 nM, RXRa partner concentration 90 nM)
Outline: as §1

[9] = tested on: PPARg:RXRa 30nM:10nM, anti-RXR (NR concentration 30 nM, RXRa partner concentration 10 nM)
Outline: as §1

[10] = tested on: PPARg:RXRa 90nM:30nM, anti-RXR (NR concentration 90 nM, RXRa partner concentration 30 nM)
Outline: as §1

[11] = tested on: PPARg:RXRa DBDmut IVT, anti-RXR (DBD mutation: RXRa K156A/R161A, NR concentration 270 nM, RXRa partner concentration 90 nM)
Outline: as §1

[12] = tested on: PPARg:RXRa IVT, anti-PPARg (NR concentration 270 nM, RXRa partner concentration 90 nM)
Outline: as §1

[13] = tested on: PPARg DBDmut:RXRa IVT, anti-PPARg (DBD mutation: PPARg1 K132A/R137A, NR concentration 270 nM, RXRa partner concentration 90 nM)
Outline: as §1

[14] = tested on: PPARg DBDmut IVT, anti-PPARg (DBD mutation: PPARg1 K132A/R137A, NR concentration 270 nM)
Outline: as §1

[15] = tested on: PPARg homodimer (NR concentration 180 nM)
Outline: as §1

[16] = tested on: PXR:RXRa (NR concentration 270 nM, RXRa partner concentration 90 nM)
Outline: as §1

[17] = tested on: PXR homodimer (NR concentration 270 nM)
Outline: as §1

[18] = tested on: RARa:RXR (NR concentration 270 nM, RXRa partner concentration 90 nM)
Outline: as §1

[19] = tested on: RARa homodimer (NR concentration 270 nM)
Outline: as §1

[20] = tested on: RARb:RXRa (NR concentration 270 nM, RXRa partner concentration 90 nM)
Outline: as §1

Sequence | PBM binding z-score [1] | PBM binding z-score [2] | PBM binding z-score [3] | PBM binding z-score [4] | PBM binding z-score [5] | PBM binding z-score [6] | PBM binding z-score [7] | PBM binding z-score [8] | PBM binding z-score [9] | PBM binding z-score [10] | PBM binding z-score [11] | PBM binding z-score [12] | PBM binding z-score [13] | PBM binding z-score [14] | PBM binding z-score [15] | PBM binding z-score [16] | PBM binding z-score [17] | PBM binding z-score [18] | PBM binding z-score [19] | PBM binding z-score [20]
GCTGCTAGGTCAGGTTGCTCAGCTAACGGGTACG | 1.19 | 0.603 | -0.362 | 0.238 | -0.468 | 1.3 | 0.32 | 1.06 | -0.602 | 0.106 | 2.92 | 2.01 | -0.97 | -0.836 | 0.251 | -0.00315 | -0.858 | 0.655 | -0.624 | 3.17
CGTCACAGTTCAAGGTAACGTAACAGAAAGCAGC | 2.2 | 1.91 | 0.443 | 1.52 | 0.237 | 2.46 | 1.29 | 1.19 | 0.243 | 0.61 | 0.275 | 1.23 | 0.33 | 0.734 | 0.946 | 1.93 | 0.75 | 1.78 | 0.462 | 2.73
CCTTACGGGTCAAGGGTATAGCACGGGTGGTACG | 5.14 | 3.24 | -0.107 | 2.59 | -0.218 | 5.12 | 5.03 | 5.23 | 2.3 | 4.37 | 1.83 | 3.8 | 0.361 | -0.594 | 3.73 | 2.9 | -0.229 | 4.27 | 0.518 | 3.98
CCTGCTAGGTCAATGGTCAGCCAAAGCAGCTCGC | 2.77 | 2.02 | 0.0245 | 1.36 | -0.223 | 3.1 | 5.04 | 5.03 | 2.96 | 5.02 | 4.18 | 3.97 | -0.884 | -0.321 | 1.16 | 0.76 | -0.543 | 1.52 | -0.219 | 3.77
CCTGCTAGGTCAATGGTCAGCTAGAGCAGCTCGC | 2.73 | 1.95 | -0.206 | 1.03 | -0.0711 | 3.04 | 4.26 | 5.05 | 2.14 | 4.51 | 4.03 | 3.86 | -0.82 | -0.691 | 1.03 | 0.552 | -0.638 | 1.5 | -0.363 | 3.71
ATCTATAGGTAACAAGTTCAGTGAAAGAGAGGAC | 0.766 | 1.11 | 0.709 | 0.927 | 0.629 | 1.64 | 1.46 | 1.66 | 0.781 | 1.46 | 2.14 | 1.83 | 1.5 | 1.51 | 1.15 | 1.72 | 1.68 | 1.74 | 1.48 | 1.72
